Measurements: PubChem BioAssay AID1159569 (Broad Institute, 2015)
Results with a measured potency or affinity are listed apart. Results filed as inconclusive are left out. Calls of active or inactive are those of the source. No rule for the calls is given here.

Experiment: HepG2 cell cytotoxicity, dose response, cytotoxicity control, plate reader, dry powder samples (AID 1159569)
Conditions: HepG2 cytotoxicity counterscreen; series mostly up to 50 µM; activity change, negative = cytotoxicity: at the top concentration

Compound	activity change, negative = cytotoxicity
COc1ccc2c3c(n(C)c2c1)[C@@H](CO)N(C(=O)c1ccc(F)cc1)CC31CN(C(=O)Nc2ccc(F)cc2)C1	-19.1% (inactive)
COc1ccc(S(=O)(=O)Nc2ccc3c(c2)CC(=O)N([C@@H](C)CO)C[C@H](C)[C@H](CN(C)S(=O)(=O)c2ccc(OC)cc2)O3)cc1	-25.8% (inactive)
COc1cccc(-c2cccc(-c3nc(C(=O)NCc4ccc(Oc5ccccc5)cc4)cc4c3[C@@H](CCO)N(S(=O)C(C)(C)C)C4)c2)c1 (stereo partly specified)	-3.88% (inactive)
COc1ccc2c3c([nH]c2c1)[C@H](CO)N(C(=O)C1CCCCC1)CC31CCN(Cc2nccs2)CC1	0.429% (inactive)
O=C(c1cccc(F)c1)N1CC(=O)N2[C@H](C1)[C@@H](c1ccc(-c3cccnc3)cc1)[C@@H]2CO	-4.42% (inactive)
C[C@@H](NC(=O)C[C@H]1C[C@@H]2c3cc(NS(=O)(=O)c4ccc(F)cc4)ccc3O[C@@H]2[C@H](CO)O1)c1ccccc1	-16.7% (inactive)
C[C@@H]1CN([C@@H](C)CO)C(=O)Cc2cc(NC(=O)Nc3ccc4c(c3)OCO4)ccc2O[C@@H]1CN(C)CC1CC1	-11.2% (inactive)
Cc1ccc(S(=O)(=O)N(C)C[C@H]2OCc3ccccc3-c3c(n(C)c4ccccc34)C(=O)N([C@H](C)CO)C[C@@H]2C)cc1	-40.5% (inactive)
COc1ccc(-c2ccccc2[C@H]2[C@@H](C#N)N(C(=O)C3CCCC3)[C@@H]2CO)cc1	-33.4% (inactive)
COc1cccc(S(=O)(=O)N(C)C[C@@H]2Oc3ncc(C#Cc4ccc(OC)c(OC)c4)cc3C(=O)N([C@H](C)CO)C[C@@H]2C)c1	2.24% (inactive)
COc1ccc2c3c(n(C)c2c1)[C@@H](CO)N(C(=O)c1ccccc1)CC31CCN(C(=O)c2ccccc2)CC1	-16.1% (inactive)
CC(C)(C)[S@@](=O)N1Cc2cc(C(=O)N[C@@H]3CCN(Cc4ccccc4)C3)nc(-c3cccc(-c4cccnc4)c3)c2[C@H]1CCO	-19.4% (inactive)
COc1ccc(NC(=O)N(C)C[C@@H]2Oc3cc(-c4ccc(C)cc4)ccc3S(=O)(=O)N([C@H](C)CO)C[C@@H]2C)cc1	-15.6% (inactive)
COc1ccc2c3c(n(C)c2c1)[C@@H](CO)N(C(=O)C1CC1)CC31CCN(C(=O)Nc2cccc(F)c2)CC1	-11.9% (inactive)
C[C@@H]1CN([C@H](C)CO)C(=O)c2cccc(NC(=O)Nc3cccc4ccccc34)c2O[C@@H]1CN(C)C(=O)Nc1ccc(C(F)(F)F)cc1	-47% (inactive)
CCCNC(=O)Nc1ccc2c(c1)OC[C@@H](C)N(Cc1ccccc1)C[C@@H](C)[C@H](OC)CN(C)C2=O	-20.7% (inactive)

Compound	activity change, negative = cytotoxicity
CCCNC(=O)N1[C@H](C#N)[C@H](c2ccc(C#Cc3cccc(F)c3)cc2)[C@H]1CO	-49.6% (inactive)
OC[C@H]1CC[C@@H]2O[C@H](CCc3ccc(C#CCc4ccccc4)cc3)[C@H](n3cc(-c4ccccc4)nn3)C[C@@H]2O1	-31.8% (inactive)
COc1ccc(C#Cc2ccc3c(c2)O[C@H](CN(C)S(=O)(=O)c2ccccc2F)[C@@H](C)CN([C@H](C)CO)S3(=O)=O)cc1	-10.9% (inactive)
C[C@@H]1CN([C@@H](C)CO)C(=O)c2cccc(NC(=O)Nc3ccccc3)c2O[C@@H]1CN(C)C(=O)Nc1ccc(F)cc1	-2.4% (inactive)
O=C(Nc1ccccc1F)N1CCCCN2[C@@H](CO)[C@H](c3ccc(C#Cc4cccnc4)cc3)[C@@H]2C1	-29.5% (inactive)
COc1ccc2c3c([nH]c2c1)[C@@H](CO)N(Cc1ccccc1)CC31CCN(Cc2cncnc2)CC1	-24.7% (inactive)
C[C@H]1CN([C@@H](C)CO)C(=O)c2c(c3ccccc3n2C)-c2ccccc2CO[C@@H]1CN(C)C(=O)Nc1ccc(-c2ccccc2)cc1	-18.3% (inactive)
COc1ccc(-c2ccccc2[C@H]2[C@@H](C#N)N(C(=O)NC(C)C)[C@H]2CO)cc1	-17.9% (inactive)
COc1ccc(C#Cc2ccc3c(c2)O[C@H](CN(C)C(=O)Nc2cccc(OC)c2)[C@H](C)CN([C@@H](C)CO)S3(=O)=O)cc1	-10.1% (inactive)
CCCC#Cc1ccc2c(c1)O[C@H](CN(C)C(=O)Nc1ccc(OC)cc1)[C@H](C)CN([C@H](C)CO)S2(=O)=O	-25.5% (inactive)
COc1cccc(CN2CC3(CCN(Cc4ccccn4)CC3)c3c([nH]c4cc(OC)ccc34)[C@@H]2CO)c1	-31% (inactive)
COc1ccc2c3c(n(C)c2c1)[C@@H](CO)N(C(=O)C1CCCC1)CC31CCN(C(=O)Nc2cccc(F)c2)CC1	-32.3% (inactive)
CC(C)CNC[C@@H]1[C@@H](c2ccccc2)[C@@H](CO)N1Cc1ccc(F)cc1	-28% (inactive)
CCCC#Cc1ccc([C@H]2[C@@H](CO)N(C(=O)C3CCCCC3)[C@H]2C#N)cc1	-36.5% (inactive)
C/C=C/c1ccc([C@H]2[C@@H](C#N)N(C(=O)NC3CCCC3)[C@@H]2CO)cc1	-33.3% [at 56 µM] (inactive)
